Measured values as given in the supplement of paper PMC12636033.
± gives the standard deviation of the averaged measurements. Over roughly 33,000 sequences, “E-score (rank enrichment, -0.5 to 0.5)” has its median near -0.0075; the highest 2% begin near 0.23. The full list was thinned out, with the highest values kept by preference.

test system: WT Max(13-93) synthetic (M65Nle); experiment: PBM 8-mer E-score (E-score (rank enrichment, -0.5 to 0.5)); higher = stronger preferential binding
Description: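 Protein binding microarray (universal PBM chip covering all 10-mers in fixed probe flanks) with chemically synthesized human Max(13-93) bHLH-LZ analogs (not full-length Max) bearing noncanonical residues (hArg, Tha, Aib, Nle at 65) and aromatic Cys staples. Read-out per 8-mer (and its reverse complement): E-score (rank-based enrichment, -0.5 to 0.5) and Z-score of median probe intensity.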

| Sequence | PBM 8-mer E-score |
| --- | --- |
| ACGCATGA | 0.127 ± 0.021 |
| GCGTGACC | 0.075 ± 0.14 |
| CAAAACCA | 0.0992 ± 0.086 |
| ACGTGGCA | 0.33 ± 0.0069 |
| GTCGGAAA | -0.0618 ± 0.062 |
| TAAGATAA | 0.018 ± 0.049 |
| GGTAAAAA | -0.00424 ± 0.074 |
| AATAATCA | 0.125 ± 0.0096 |
| GTATATAA | 0.102 ± 0.091 |
| CATCGAGA | -0.0265 ± 0.036 |
| CTGAAAAA | -0.141 ± 0.0094 |
| CAGACATC | -0.0722 ± 0.089 |
| TGCCAGAA | -0.0686 ± 0.042 |
| CAACTCGG | -0.13 ± 0.11 |
| AACCACGT | 0.392 ± 0.0086 |
| GACAATAC | 0.202 ± 0.02 |
| CCGTACCA | -0.129 ± 0.033 |
| ATTAAACG | 0.255 ± 0.023 |
| AACGGTAT | 0.0275 ± 0.051 |
| ACCCTGTC | -0.0879 ± 0.17 |
| AATGACAG | 0.103 ± 0.13 |
| CCGTGCAA | -0.0752 ± 0.025 |

| Sequence | PBM 8-mer E-score |
| --- | --- |
| GACTATAA | 0.13 ± 0.0092 |
| GTGAAACA | 0.0563 ± 0.012 |
| AGCACTCC | 0.0118 ± 0.13 |
| GATGTGGA | 0.152 ± 0.011 |
| TCGTGAAA | -0.119 ± 0.14 |
| TCGGCACA | -0.0668 ± 0.093 |
| GATTAATA | 0.266 ± 0.022 |
| AGCCGGAC | -0.207 ± 0.036 |
| CATATACC | -0.0092 ± 0.047 |
| ACCCTTAC | 0.0907 ± 0.047 |
| GAATTATA | 0.128 ± 0.074 |
| CAAAACAA | 0.129 ± 0.06 |
| ACGCGTGG | 0.212 ± 0.03 |
| GCATCAAA | 0.0826 ± 0.0033 |
| AAGTGGGA | 0.212 ± 0.0035 |
| ATCACGAA | 0.0216 ± 0.013 |
| AAACACGA | 0.19 ± 0.11 |
| GGAAAAGA | 0.0579 ± 0.031 |
| GAAAACAC | 0.0469 ± 0.11 |
| ACGTAAAG | 0.281 ± 0.033 |
| ATCTCAAA | -0.0195 ± 0.13 |
| AACACCGG | -0.157 ± 0.029 |

| Sequence | PBM 8-mer E-score |
| --- | --- |
| ACATATGT | 0.265 ± 0.11 |
| GGTTTGAA | 0.145 ± 0.0079 |
| AATTAAAT | 0.253 ± 0.024 |
| CAACATGC | 0.119 ± 0.023 |
| CGTGGCCC | 0.0336 ± 0.14 |
| ACGTGAGA | 0.208 ± 0.0048 |
| CCGCGTAA | -0.0539 ± 0.056 |
| AAGTTAAC | 0.18 ± 0.0042 |
| CTATTACC | -0.0563 ± 0.029 |
| AAGGTGAC | -0.1212 ± 0.00044 |
| CCATTTTA | 0.0902 ± 0.15 |
| AATATGTA | 0.138 ± 0.069 |
| CTGTTAAC | -0.00712 ± 0.14 |
| GAAAAATA | 0.198 ± 0.08 |
| CGTTCATC | 0.0464 ± 0.14 |
| ACAAAACG | 0.152 ± 0.068 |
| TAAAATGA | 0.153 ± 0.019 |
| TCACATGA | 0.229 ± 0.011 |
| CAACCACA | -0.0966 ± 0.041 |
| GTCATAAA | 0.282 ± 0.021 |
| AGACAACG | 0.246 ± 0.068 |
| GTCGGTCA | -0.151 ± 0.14 |

| Sequence | PBM 8-mer E-score |
| --- | --- |
| AGACTGGC | -0.174 ± 0.07 |
| AACGTGGC | 0.218 ± 0.022 |
| AATGCATT | 0.345 ± 0.024 |
| AGCAGCTA | -0.199 ± 0.04 |
| ACCGCGTA | 0.0537 ± 0.048 |
| CCGTGCTA | -0.0393 ± 0.0021 |
| GACATTAC | 0.0651 ± 0.0097 |
| AAAGGATG | 0.0585 ± 0.087 |
| CATGTGAC | 0.3772 ± 0.0032 |
| ACGTGGGC | 0.33 ± 0.012 |
| CTGGGTAC | -0.201 ± 0.15 |
| CATGATGG | -0.0865 ± 0.045 |
| CAGGATTC | -0.0901 ± 0.04 |
| TATTATAA | 0.291 ± 0.094 |
| CATGTATA | 0.24379 ± 0.00015 |
| GCCCACCC | 0.206 ± 0.017 |
| ACGTGGGA | 0.302 ± 0.039 |
| AAAAACGA | 0.25 ± 0.03 |
| CATTGGCA | -0.0219 ± 0.039 |
| AACATGTC | 0.12 ± 0.037 |
| AGAAGTAG | 0.0117 ± 0.017 |
| CAACTACG | -0.0136 ± 0.15 |

| Sequence | PBM 8-mer E-score |
| --- | --- |
| TCGTGACA | 0.0356 ± 0.012 |
| CCCAGTTA | -0.0517 ± 0.012 |
| GTTGTAGA | -0.101 ± 0.093 |
| CAAGCATC | 0.00917 ± 0.063 |
| ACGTGGCG | 0.296 ± 0.05 |
| CGCGCCCA | 0.0179 ± 0.03 |
| GGTTTAAC | 0.0486 ± 0.048 |
| ATTTTATA | 0.229 ± 0.058 |
| AAAAACCA | 0.238 ± 0.057 |
| ATAATCAT | 0.285 ± 0.0003 |
| CTATAACA | 0.129 ± 0.045 |
| GCGCTCTA | -0.19 ± 0.062 |
| AGATTACC | -0.00321 ± 0.065 |
| CGAGAACC | -0.00648 ± 0.079 |
| ATGTGATA | 0.259 ± 0.018 |
| AATCCTCT | 0.079 ± 0.071 |
| TATACACA | 0.0996 ± 0.085 |
| ATGAACCA | 0.145 ± 0.06 |
| ACCCGCCC | 0.0569 ± 0.092 |
| ACTCGATC | -0.107 ± 0.06 |
| ATATGATG | 0.19 ± 0.03 |
| CGTGATTC | 0.117 ± 0.036 |
